Rows were chosen to be rich in hits. Some 0.85% of all compounds tested hit in one or more screens of this group.
TSHR antagonist – antagonists of human thyroid stimulating hormone receptor. 0.2% of 330,000 active. activity change, negative = inhibition, % at 11.5 µM. P16473. TSHR-expressing cells, TSH-stimulated cAMP HTRF, 2 h; active compounds read low;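 active = activity change below a set negative limit, meaning inhibition stronger than a set level, cut at about -70% in these data; inconclusive = activity change between two set negative limits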
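Cell-based HTRF cAMP assay; TSHR cells + compound, TSH EC80 (4nM final), 2 h, 37 deg C. Lysis with anti-cAMP cryptate and cAMP-d2, 30 min RT, read 665/620 nm.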
Chronic BCR inh – blocks chronic active B-cell receptor signaling; ABC-DLBCL IkBa-CBG/CBR reporter, luminescence ratio, 4 h; 0.05% of 340,000 active; Potency, µM (series often up to 46.1 µM), most hits filed as inhibitors; active = well fitted inhibition curve with a large enough effect in the signal ratio, with a control signal flat, not every such curve was filed as active; inconclusive = small, poorly fitted or top-dose-only effect, or effect the other way, or a change in a side signal; the % refers to the signal ratio
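Doxycycline induced both beetle luciferases in TMD8 lymphoma cells; IKK-driven degradation limits the IkappaBalpha-fused green signal, while red luminescence normalises for cell number and nonspecific effects. Compounds tested up to 46 uM, 4 hrs.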
S-ASM inh – blocks human secretory acid sphingomyelinase; P17405; placental ASM, HMU-PC fluorogenic substrate, 60 min; Potency, µM (titrated, usually from 57.5 µM), actives largely listed as inhibitors; 0.006% of 340,000 active; AID 504937; active = well fitted inhibition curve with a large enough effect; inconclusive = small, poorly fitted or top-dose-only effect; inactive = no such curve, though single readings can be large or run the other way
Target sequence (P17405 47-631 limits assumed): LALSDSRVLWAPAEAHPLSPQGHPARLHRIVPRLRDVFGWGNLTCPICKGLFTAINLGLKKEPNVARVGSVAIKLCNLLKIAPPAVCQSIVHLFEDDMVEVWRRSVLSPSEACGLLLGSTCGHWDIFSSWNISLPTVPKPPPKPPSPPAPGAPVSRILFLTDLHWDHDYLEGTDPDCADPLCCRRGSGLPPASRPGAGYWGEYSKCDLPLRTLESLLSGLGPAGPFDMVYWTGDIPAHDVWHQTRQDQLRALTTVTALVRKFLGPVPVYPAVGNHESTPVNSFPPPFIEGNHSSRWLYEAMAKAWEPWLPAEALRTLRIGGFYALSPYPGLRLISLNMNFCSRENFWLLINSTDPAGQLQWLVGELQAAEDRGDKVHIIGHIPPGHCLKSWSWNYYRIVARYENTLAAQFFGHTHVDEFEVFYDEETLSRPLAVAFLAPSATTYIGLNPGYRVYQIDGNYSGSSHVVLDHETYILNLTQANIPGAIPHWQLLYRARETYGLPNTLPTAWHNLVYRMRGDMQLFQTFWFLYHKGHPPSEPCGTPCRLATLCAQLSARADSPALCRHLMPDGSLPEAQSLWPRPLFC
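Human placenta-derived ASM preincubated with compound 10 min at room temperature, then reacted with 9 uM (final) fluorogenic HMU-PC substrate for 60 min at 37 C. Stop solution raises pH to 10; fluorescence read at Ex 386/Em 447 nm.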
CtBP-E1A blk – CtBP/E1A binding inhibition; 0.49% of 340,000 active; AlphaScreen GST-E1A/His-CtBP binding, 1536-well; active compounds read low; activity change, % (test concentration not listed)
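Steps: dispense buffer (Tris pH 8.0, NaCl 300 mM, TCEP 1 mM, BSA, Tween 20); add 5X protein mix (GST-E1A, His-CtBP, 125 nM each); pin 23 nL compound; 2 h at 37 °C, dark; add 5X beads (50 ug/mL); 1 h; read.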
Six1-Eya2 inh – Six1/Eya2 interaction inhibition | Q15475+O00167 | AlphaScreen GST-Six1/His-Eya2 binding, biochemical; active compounds read low | 0.56% of 360,000 active | activity change, % (concentration not given with the values)
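Six1/Eya2 binding was read as AlphaScreen signal after compounds were pinned into GST-Six1 plus His-tagged Eya2 (5X stock 250/500 nM) in pH 8.0 Tris/NaCl/TCEP buffer, beads added, then incubated 1 h, 37 C, dark.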
Hits are given with their value; 0 = inactive; ? = inconclusive; - = no result shown. Cut-off read from the data, not from the text of the source, unless noted: active = activity change below about -65%; inconclusive = mostly about -30% to -63%; inactive = weaker than that.

SMILES | TSHR antagonist | Chronic BCR inh | S-ASM inh | CtBP-E1A blk | Six1-Eya2 inh
Cc1ccccc1-n1c(O)c(/C=N/NC(=O)c2ccccc2O)c(=O)[nH]c1=S | 0 | ? | 0 | -101 | -92
O=C(N/N=C/c1c(O)n(-c2ccccc2)c(=O)[nH]c1=O)c1ccncc1 | 0 | 0 | 0 | 0 | ?
O=C1NC(=S)N(c2ccc(F)cc2)C(=O)/C1=C\c1ccoc1 | 0 | 0 | ? | 0 | -72
O=C(Oc1ccc(Cl)cc1)N1CCOCC1 | 0 | ? | 0 | 0 | 0
CC1CCN(S(=O)(=O)c2ccc(NN=C(C#N)C#N)cc2)CC1 | ? | 0 | - | - | -
O=C(c1cc(-c2ccc(Cl)cc2)n(-c2ccc(Cl)cc2Cl)n1)N1CCOCC1 | 0 | 0 | 28µM | 0 | 0
Nc1ccc(-c2ccccc2)cc1 | - | - | 0 | 0 | 0
C[n+]1c2ccccc2nc2ccc(NCCO)cc21 | 0 | ? | 0 | -70 | -73
O=c1[nH]c(=S)n(C2CC2)c(O)c1C=NCc1ccc(F)cc1 | 0 | 0 | 0 | 0 | 0
O=C(N/N=C/c1c(O)n(-c2ccccc2)c(=S)[nH]c1=O)c1ccccc1 | 0 | ? | 0 | -89 | -92
CC12CCC(O)CC1CCC1C2CCC2(C)C(C3=CC(=O)OC3)CCC12O (configuration not stated) | - | - | 0 | 0 | 0
C=Cn1ccnc1P(=S)(c1nccn1C=C)c1nccn1C=C | 0 | 0 | 0 | -91 | ?
CCOC(=O)c1ccc(Nc2nc(C(=O)OCC)nc3ccccc23)cc1 | 0 | ? | 0 | -90 | -79
C[C@]12CC[C@H](O)C[C@H]1CC[C@@H]1[C@@H]2CC[C@]2(C)[C@@H](C3=CC(=O)OC3)CC[C@]12O | -78 | ? | 0 | 0 | 0
COc1ccc(C2CC(c3c(O)n(CCc4ccccc4)c(=O)[nH]c3=O)=NN2)cc1OC (configuration not stated) | 0 | 0 | 0 | 0 | -68
N#CC(C#N)=NNc1ccc(S(N)(=O)=O)cc1 | 0 | 0 | 0 | -74 | ?
O=C1OC(=O)C2C3CCC(O3)C12 (configuration not stated) | 0 | 0 | - | - | -
Cc1ccc(/C=C/C(=O)C2C(=O)c3ccccc3C2=O)cc1 | 0 | ? | 0 | 0 | 0
CC1(C)C[C@H]2C=C(C=O)[C@]3(C=O)C[C@]3(C)[C@H]2C1 | -87 | ? | 0 | 0 | 0
Cn1ccsc1=NC(=O)c1ccc(S(C)(=O)=O)c([N+](=O)[O-])c1 | 0 | ? | 0 | 0 | 0
O=C(N/N=C/c1c(O)n(C2CC2)c(=S)[nH]c1=O)c1ccccc1O | 0 | ? | 0 | -85 | -83
Nc1cccc2c1C(=O)N(C(=O)/C=C/c1ccc(F)cc1)C2=O | 0 | ? | 0 | -65 | 0
O=C1NC(=S)N(c2ccc(F)cc2)C(=O)/C1=C/c1ccco1 | 0 | 0 | - | - | -
OCCNc1c2c(nc3ccccc13)CCCC2 | 0 | 0 | 0 | 0 | 0
Nc1ccc(C2(c3ccc(N)cc3)c3ccccc3-c3ccccc32)cc1 | -102 | ? | 0 | 0 | 0
SMILES | TSHR antagonist | Chronic BCR inh | S-ASM inh | CtBP-E1A blk | Six1-Eya2 inh
Cc1cccc(N=Nc2ccc(N(C)C)cc2)c1 | 0 | 0 | ? | ? | -72
CC(C)c1c(C(=O)N/N=C/c2cccc(OCc3ccccc3)c2)nnn1-c1nonc1N | ? | ? | 0 | 0 | 0
COC(=O)C1=C(C(=O)OC)SC2(S1)C(C(=O)OC)=C(C(=O)OC)Sc1c2ssc1=O | - | - | 0 | 0 | -91
CNc1ccc2nc3ccccc3[n+](C)c2c1 | ? | ? | 0 | - | -75
O=C1CCCc2cc3c(cc21)CC1(C3)Cc2cc3c(cc2C1)C(=O)CCC3 | 0 | ? | 0 | - | 0
C[C@]12CC[C@H](O)C[C@H]1CC[C@@H]1[C@@H]2C[C@@H](O)[C@]2(C)[C@@H](C3=CC(=O)OC3)CC[C@]12O | -75 | ? | 0 | 0 | 0
C=Cn1ccnc1P(=S)(c1ccn(C)c1)c1nccn1C=C | 0 | 0 | 0 | 0 | 0
COc1ccc(C(O)P(=O)(OCC(C)C)c2ccc(N(C)C)cc2)c(OC)c1 (configuration not stated) | 0 | ? | 0 | 0 | 0
CN(C)c1ccc(Nc2ccc([N+](=O)[O-])cn2)cc1 | 0 | ? | 0 | ? | ?
CCCOP(=O)(c1ccc(N(C)C)cc1)C(O)c1ccc(Cl)cc1 (configuration not stated) | 0 | ? | 0 | 0 | 0
